# The entries come from a sample that favours the strongest signals as a whole.
# Experiments:
# Assay in all cases: glycan array binding signal (z-score within array); higher = stronger binding
# Details in all cases: glycan notation: IUPAC condensed, linker removed
# [1] = molecular target: GlcNAc(b1-3)[GlcNAc(b1-6)]GalNAc
# Outline: (§1)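 Negative Z-scores can be read as non-binding. The Z-score is calculated within each array and then averaged across arrays of one protein sequence at different concentrations or buffers and across linkers. Arrays, 3228 in all, were curated from the Consortium for Functional Glycomics database and kept only where the protein sequence was available.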
# [2] = molecular target: GlcNAc(b1-4)GlcNAc(b1-4)GlcNAc
# Outline: as §1
# [3] = molecular target: GlcNAc(b1-4)[GlcNAc(b1-6)]GalNAc
# Outline: as §1
# [4] = molecular target: Man(a1-2)Man(a1-2)Man(a1-3)Man
# Outline: as §1
# [5] = molecular target: Man(a1-2)Man(a1-3)[Man(a1-2)Man(a1-6)]Man(a1-6)[Man(a1-2)Man(a1-2)Man(a1-3)]Man(b1-4)GlcNAc(b1-4)GlcNAc
# Outline: as §1
# [6] = molecular target: Man(a1-2)Man(a1-3)[Man(a1-6)]Man(a1-6)[Man(a1-2)Man(a1-3)]Man(b1-4)GlcNAc(b1-4)GlcNAc
# Outline: as §1
# [7] = molecular target: Man(a1-2)Man(a1-6)[Man(a1-3)]Man(a1-6)[Man(a1-2)Man(a1-2)Man(a1-3)]Man(b1-4)GlcNAc(b1-4)GlcNAc
# Outline: as §1
# [8] = molecular target: Man(a1-3)[Man(a1-6)]Man
# Outline: as §1
# [9] = molecular target: Man(a1-3)[Man(a1-6)]Man(a1-6)[Man(a1-2)Man(a1-3)]Man(b1-4)GlcNAc(b1-4)GlcNAc
# Outline: as §1
# [10] = molecular target: Man(a1-3)[Man(a1-6)]Man(a1-6)[Man(a1-3)]Man
# Outline: as §1
# [11] = molecular target: Man(a1-3)[Man(a1-6)]Man(a1-6)[Man(a1-3)]Man(b1-4)GlcNAc(b1-4)GlcNAc
# Outline: as §1
# [12] = molecular target: Man(a1-3)[Man(a1-6)]Man(b1-4)GlcNAc(b1-4)GlcNAc
# Outline: as §1
# [13] = molecular target: Man(a1-3)[Man(a1-6)]Man(b1-4)GlcNAc(b1-4)[Fuc(a1-6)]GlcNAc
# Outline: as §1
# [14] = molecular target: Man(b1-4)GlcNAc
# Outline: as §1
# [15] = molecular target: Neu5Ac(a2-3)Gal(b1-3)GlcNAc(b1-2)Man
# Outline: as §1
# [16] = molecular target: Neu5Ac(a2-3)Gal(b1-3)GlcNAc(b1-3)Gal(b1-4)GlcNAc
# Outline: as §1
# [17] = molecular target: Neu5Ac(a2-3)Gal(b1-3)GlcNAc(b1-3)GalNAc
# Outline: as §1
# [18] = molecular target: Neu5Ac(a2-3)Gal(b1-3)GlcNAc6S
# Outline: as §1
# [19] = molecular target: Neu5Ac(a2-3)Gal(b1-4)GlcNAc
# Outline: as §1
# [20] = molecular target: Neu5Ac(a2-3)Gal(b1-4)GlcNAc(b1-3)Gal(b1-4)GlcNAc(b1-3)Gal(b1-4)GlcNAc
# Outline: as §1
# [21] = molecular target: Neu5Ac(a2-3)Gal(b1-4)[Fuc(a1-3)]GlcNAc(b1-3)Gal
# Outline: as §1
# [22] = molecular target: Neu5Ac(a2-3)Gal6S(b1-4)[Fuc(a1-3)]GlcNAc
# Outline: as §1
# [23] = molecular target: Neu5Ac(a2-6)Gal(b1-3)GlcNAc(b1-3)[Gal(b1-4)GlcNAc(b1-6)]Gal(b1-4)Glc
# Outline: as §1
# [24] = molecular target: Neu5Ac(a2-6)Gal(b1-4)GlcNAc(b1-2)Man(a1-6)[Man(a1-3)]Man(b1-4)GlcNAc(b1-4)GlcNAc
# Outline: as §1
# [25] = molecular target: Neu5Ac(a2-8)Neu5Ac(a2-8)Neu5Ac
# Outline: as §1
# [26] = molecular target: Neu5Ac(b2-6)Gal(b1-4)GlcNAc
# Outline: as §1
# [27] = molecular target: Neu5Gc(a2-8)Neu5Gc(a2-3)Gal(b1-4)GlcNAc(b1-3)Gal(b1-4)GlcNAc
# Outline: as §1
binder,measurement,setting,value
"NPA (Narcissus pseudonarcissus), C0HM45 (protein) DNILYSGETLSPGEFLNNGRYVFIMQEDCNLVLYDVDKPIWATNTGGLDRRCHLSMQSDGNLVVYSPRNNPIWASNTGGENGNYVCVLQKDRNVVIYGTARWATGTNIH",glycan array binding signal (z-score),[1],-0.147
same,glycan array binding signal (z-score),[2],-0.122
same,glycan array binding signal (z-score),[3],-0.146
same,glycan array binding signal (z-score),[4],0.268
same,glycan array binding signal (z-score),[5],0.144
same,glycan array binding signal (z-score),[6],2.38
same,glycan array binding signal (z-score),[7],1.83
same,glycan array binding signal (z-score),[8],5.21
same,glycan array binding signal (z-score),[9],5.6
same,glycan array binding signal (z-score),[10],2.47
same,glycan array binding signal (z-score),[11],5.37
same,glycan array binding signal (z-score),[12],10.1
same,glycan array binding signal (z-score),[13],5.34
same,glycan array binding signal (z-score),[14],-0.151
same,glycan array binding signal (z-score),[15],-0.122
same,glycan array binding signal (z-score),[16],-0.153
same,glycan array binding signal (z-score),[17],-0.14
same,glycan array binding signal (z-score),[18],-0.124
same,glycan array binding signal (z-score),[19],-0.154
same,glycan array binding signal (z-score),[20],-0.151
same,glycan array binding signal (z-score),[21],-0.162
same,glycan array binding signal (z-score),[22],-0.158
same,glycan array binding signal (z-score),[23],-0.144
same,glycan array binding signal (z-score),[24],3.41
same,glycan array binding signal (z-score),[25],-0.156
same,glycan array binding signal (z-score),[26],-0.154
same,glycan array binding signal (z-score),[27],-0.146
